Experimental data published in PubChem BioAssay (NCI).
Compounds without any hit were thinned out: in the full panel of roughly 79,000, 15% have a hit. Cut-off read from the data, not from the text of the source: active = growth inhibition above about 70%; inactive = the rest. Where a SMILES comes first, the peptide text is derived from it. The star is where a group is joined. Trt = c1ccc(C(c2ccccc2)(c2ccccc2)*)cc1; Cbz = O=C(OCc1ccccc1)*; Bz = O=C(c1ccccc1)*

Experiments:
[1] = NCI Yeast Anticancer Drug Screen. Data for the rad50 strain (AID 155);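 note: 0% = growth of vehicle-only cultures of the same strain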; settings: S. cerevisiae rad50 strain growth inhibition; at 50.0 µM; active compounds read high
Method in brief: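 DNA repair mutant yeast, compound exposure, growth read-out; inhibition is taken relative to vehicle.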

[2] = NCI Yeast Anticancer Drug Screen. Data for the mec2-1 strain (AID 157); settings: S. cerevisiae mec2-1 strain, at 50.0 µM, active compounds read high
Method in brief: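 Using mec2-1 yeast: add compound, measure growth, express inhibition versus vehicle-treated cultures.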

[3] = NCI Yeast Anticancer Drug Screen. Data for the sgs1 mgt1 strain (AID 161);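 note: 0% = growth of cultures given vehicle only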; settings: S. cerevisiae sgs1 mgt1 strain, at 50.0 µM, active compounds read high
Method in brief: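 Yeast cells carrying a defined DNA-repair defect were exposed to test compounds. Growth inhibition was measured relative to vehicle-treated controls.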

[4] = NCI Yeast Anticancer Drug Screen. Data for the cln2 rad14 strain (AID 165);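 note: 0% = growth equal to vehicle treated cultures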; settings: S. cerevisiae cln2 rad14 strain, at 50.0 µM, active compounds read high
Method in brief: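 Yeast strain cln2 rad14, bearing defects in cell cycle control and DNA repair, serves as the test system; values reflect growth inhibition compared with vehicle.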

[5] = NCI Yeast Anticancer Drug Screen. Data for the bub3 strain (AID 167); settings: S. cerevisiae bub3 mutant strain, at 50.0 µM, active compounds read high
Method in brief: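 In this screen, a yeast mutant lacking normal mitotic checkpoint function is challenged with compound. Relative growth versus vehicle gives the inhibition value.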

[6] = NCI Yeast Anticancer Drug Screen. Data for the mlh1 rad18 strain (AID 175); settings: S. cerevisiae mlh1 rad18 strain growth inhibition; at 50.0 µM; active compounds read high
Method in brief: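 Steps: expose repair-defective yeast to compound; measure growth; express inhibition against vehicle-treated controls.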

Measured: growth inhibition

COc1ccccc1CC(=O)O
inactive: [1] 27.9% | [2] 2.15% | [3] 16.4% | [4] 17.3% | [5] -1.85% | [6] 0.05%

CSCCC(N)C(=O)NC(CCSC)C(=O)O (stereo not drawn) (H-Met-Met-OH; configuration not given here)
inactive: [1] -12% | [2] -21.4% | [3] 2.4% | [4] -25.1% | [5] -8.95% | [6] -5.7%

NC(=O)N/N=C1/CCC(O)CC1CC(=O)O (configuration not stated)
inactive: [1] -7.85% | [2] -4.75% | [3] -7.05% | [4] 12.7% | [5] -57.9% | [6] -2.95%

S=C(S)NCNC(=S)S.[Zn+2]
inactive: [1] 1.65% | [2] 12.2% | [3] 26.1% | [4] -64.2% | [5] 28.2% | [6] 29.4%

C=Cc1c2[n-]c(c1C)/C=c1\[n-]/c(c(C)c1C=C)=C\c1[n-]c(c(CCC(=O)O)c1C)/C=c1\[n-]/c(c(C)c1CCC(=O)O)=C\2.[Co]
inactive: [1] 14.8% | [2] 54.9% | [3] 53.6% | [4] -2.05% | [5] 19.2% | [6] 59.9%

CC(=O)NC1C(OCc2ccccc2)OC(CO)C(O)C1OCc1ccccc1 (configuration not stated)
inactive: [1] 27.3% | [2] -18.2% | [3] 15.6% | [4] -24.1% | [5] -2.9% | [6] -11.8%

Nc1n[nH]c(=S)n1Cc1ccccc1
inactive: [1] -21.8% | [2] -10% | [3] -27.1% | [4] -18.2% | [5] -14.6% | [6] -10.7%

C/C(Cl)=C/CC1(C)CCCC(C)(C)CC1=O (configuration not stated)
inactive: [1] 6.4% | [2] 7.4% | [3] 1.5% | [4] 2.05% | [5] 1.85% | [6] -10.3%

CCOC(=O)C(Cl)(NC(=O)c1ccc(F)cc1)C(F)(F)F (configuration not stated)
inactive: [1] -6.25% | [2] 6.7% | [3] -18.5% | [4] 7.3% | [5] -12.9% | [6] -18.1%

Cc1ccc(Cl)cc1NC(=O)/C=C/c1ccccc1
inactive: [1] 3.05% | [2] 8.4% | [3] 6.4% | [4] -7.35% | [5] 10.5% | [6] 18.6%

CCOC(=O)C(C#N)C(=O)c1ccccc1-c1ccccc1[N+](=O)[O-] (configuration not stated)
inactive: [1] 7.9% | [2] 1.1% | [3] 3.35% | [4] -9.4% | [5] -13.2% | [6] 5%

N#Cc1nc(CCC(C(=O)O)N2C(=O)c3ccccc3C2=O)oc1N (configuration not stated)
inactive: [1] 3.55% | [2] 15.2% | [3] -12.1% | [4] -0.55% | [5] -9.15% | [6] -46.9%

CC(=O)OCCOc1ccc(C(C)(C)C)cc1
inactive: [1] 45% | [2] -18.4% | [3] 9.25% | [4] 32.5% | [5] 11.8% | [6] 15.2%

O=Cc1ccc(O)c(C(=O)O)c1
inactive: [1] 8.6% | [2] 5.8% | [3] 15.3% | [4] 21.1% | [5] 21.1% | [6] 2%

Cc1cc(C)c(C)c(C)c1C
inactive: [1] 17.6% | [2] -8.15% | [3] 14.8% | [4] 2.55% | [5] -3.6% | [6] 20.6%

Nc1c(N=Nc2ccc(S(=O)(=O)Nc3cnccn3)cc2)cc(S(=O)(=O)O)c2ccccc12
inactive: [1] 10.6% | [2] -2.45% | [3] 8.3% | [4] 5.9% | [5] 9.8% | [6] 26.6%

COC(=O)C(CSC(=O)c1ccccc1)NC(=O)CNC(=O)CNC(=O)C(CCCCNC(=O)OCc1ccccc1)NC(=O)CNC(=O)C(CSC(c1ccccc1)(c1ccccc1)c1ccccc1)NC(=O)OCc1ccccc1 (configuration not stated) (Cbz-C(Trt)GK(Cbz)GGC(Bz)-OMe; configuration not given here)
inactive: [1] -4.85% | [2] 22.9% | [3] 25.8% | [4] -6% | [5] -53.1% | [6] 32.1%
